In assay [1] the target is T1, Ephrin type-A receptor 3 (Homo sapiens) (UniProt P29320).
T1 sequence (whole entry): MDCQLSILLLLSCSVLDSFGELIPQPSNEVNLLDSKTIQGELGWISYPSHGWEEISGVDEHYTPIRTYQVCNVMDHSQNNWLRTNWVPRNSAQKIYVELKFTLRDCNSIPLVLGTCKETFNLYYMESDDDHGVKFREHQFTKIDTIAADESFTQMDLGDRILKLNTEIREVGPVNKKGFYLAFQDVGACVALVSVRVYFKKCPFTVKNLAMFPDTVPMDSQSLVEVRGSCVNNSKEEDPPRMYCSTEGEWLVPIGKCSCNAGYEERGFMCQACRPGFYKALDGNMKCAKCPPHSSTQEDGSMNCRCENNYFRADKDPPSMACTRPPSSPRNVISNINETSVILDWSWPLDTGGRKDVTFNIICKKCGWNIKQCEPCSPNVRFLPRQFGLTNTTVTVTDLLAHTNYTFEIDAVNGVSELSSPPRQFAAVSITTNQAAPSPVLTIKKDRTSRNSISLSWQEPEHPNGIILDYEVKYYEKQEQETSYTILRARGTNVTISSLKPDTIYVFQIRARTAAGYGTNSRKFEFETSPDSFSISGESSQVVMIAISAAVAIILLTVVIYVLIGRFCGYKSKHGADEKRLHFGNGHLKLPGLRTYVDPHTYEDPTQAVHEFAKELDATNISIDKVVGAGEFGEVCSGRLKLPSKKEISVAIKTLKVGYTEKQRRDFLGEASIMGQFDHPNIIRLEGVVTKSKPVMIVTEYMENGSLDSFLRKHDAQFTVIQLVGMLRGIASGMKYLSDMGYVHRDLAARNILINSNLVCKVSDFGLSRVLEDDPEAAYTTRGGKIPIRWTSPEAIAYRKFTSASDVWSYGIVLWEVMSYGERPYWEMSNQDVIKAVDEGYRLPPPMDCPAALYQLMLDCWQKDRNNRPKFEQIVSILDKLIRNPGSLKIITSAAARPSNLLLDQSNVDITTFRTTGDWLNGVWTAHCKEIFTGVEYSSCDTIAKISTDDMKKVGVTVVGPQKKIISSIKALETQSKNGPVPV
The conditions noted are these: at 10 µM.

In assay [2] the target is Ephrin type-A receptor 4 (Homo sapiens) (UniProt P54764). Particulars: at 1 µM.
Assay [3] shares this target. Particulars: at 10 µM.
The target in assay [4] is Ephrin type-A receptor 5 (Homo sapiens) (UniProt P54756). The conditions noted are these: at 1 µM.
Assay [5] has the same target. Particulars: at 10 µM.
The target of assay [6] is Ephrin type-A receptor 7 (Homo sapiens) (UniProt Q15375). Particulars: at 1 µM.
Assay [7] shares this target. The conditions noted are these: at 10 µM.
Assay [8] addresses T2, Ephrin type-A receptor 8 (Homo sapiens) (UniProt P29322).
T2 sequence (whole entry): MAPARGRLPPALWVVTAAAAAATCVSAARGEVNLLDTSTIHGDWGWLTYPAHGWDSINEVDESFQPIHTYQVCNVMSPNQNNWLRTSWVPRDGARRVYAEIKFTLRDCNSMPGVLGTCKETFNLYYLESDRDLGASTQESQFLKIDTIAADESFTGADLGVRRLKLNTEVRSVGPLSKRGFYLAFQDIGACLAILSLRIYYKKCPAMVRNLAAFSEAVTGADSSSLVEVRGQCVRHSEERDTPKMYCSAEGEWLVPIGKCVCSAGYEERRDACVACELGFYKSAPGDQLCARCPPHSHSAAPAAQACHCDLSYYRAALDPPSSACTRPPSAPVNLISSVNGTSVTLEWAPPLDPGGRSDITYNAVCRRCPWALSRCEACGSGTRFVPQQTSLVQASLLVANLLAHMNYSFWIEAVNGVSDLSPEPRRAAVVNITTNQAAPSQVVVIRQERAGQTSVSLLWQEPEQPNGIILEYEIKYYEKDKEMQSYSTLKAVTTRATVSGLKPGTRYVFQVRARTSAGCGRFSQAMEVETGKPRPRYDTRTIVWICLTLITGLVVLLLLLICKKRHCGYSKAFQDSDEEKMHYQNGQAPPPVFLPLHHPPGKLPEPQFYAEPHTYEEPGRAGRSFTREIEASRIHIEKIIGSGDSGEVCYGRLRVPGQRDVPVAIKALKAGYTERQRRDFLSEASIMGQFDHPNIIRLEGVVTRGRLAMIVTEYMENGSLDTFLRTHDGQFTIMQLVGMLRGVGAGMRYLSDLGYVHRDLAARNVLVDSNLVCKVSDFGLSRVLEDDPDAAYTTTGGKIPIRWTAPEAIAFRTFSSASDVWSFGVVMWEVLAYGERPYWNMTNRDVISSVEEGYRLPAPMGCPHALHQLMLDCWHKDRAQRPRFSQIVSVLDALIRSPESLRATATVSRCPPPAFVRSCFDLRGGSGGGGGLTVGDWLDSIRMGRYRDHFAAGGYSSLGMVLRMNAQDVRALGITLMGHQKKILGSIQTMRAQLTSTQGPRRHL
Particulars: at 1 µM.

Assay [9] deals with T2, Ephrin type-A receptor 8 (Homo sapiens). The conditions noted are these: at 10 µM.
The target of assay [10] is T3, Ephrin type-B receptor 1 (Homo sapiens) (UniProt P54762).
T3 sequence (whole entry): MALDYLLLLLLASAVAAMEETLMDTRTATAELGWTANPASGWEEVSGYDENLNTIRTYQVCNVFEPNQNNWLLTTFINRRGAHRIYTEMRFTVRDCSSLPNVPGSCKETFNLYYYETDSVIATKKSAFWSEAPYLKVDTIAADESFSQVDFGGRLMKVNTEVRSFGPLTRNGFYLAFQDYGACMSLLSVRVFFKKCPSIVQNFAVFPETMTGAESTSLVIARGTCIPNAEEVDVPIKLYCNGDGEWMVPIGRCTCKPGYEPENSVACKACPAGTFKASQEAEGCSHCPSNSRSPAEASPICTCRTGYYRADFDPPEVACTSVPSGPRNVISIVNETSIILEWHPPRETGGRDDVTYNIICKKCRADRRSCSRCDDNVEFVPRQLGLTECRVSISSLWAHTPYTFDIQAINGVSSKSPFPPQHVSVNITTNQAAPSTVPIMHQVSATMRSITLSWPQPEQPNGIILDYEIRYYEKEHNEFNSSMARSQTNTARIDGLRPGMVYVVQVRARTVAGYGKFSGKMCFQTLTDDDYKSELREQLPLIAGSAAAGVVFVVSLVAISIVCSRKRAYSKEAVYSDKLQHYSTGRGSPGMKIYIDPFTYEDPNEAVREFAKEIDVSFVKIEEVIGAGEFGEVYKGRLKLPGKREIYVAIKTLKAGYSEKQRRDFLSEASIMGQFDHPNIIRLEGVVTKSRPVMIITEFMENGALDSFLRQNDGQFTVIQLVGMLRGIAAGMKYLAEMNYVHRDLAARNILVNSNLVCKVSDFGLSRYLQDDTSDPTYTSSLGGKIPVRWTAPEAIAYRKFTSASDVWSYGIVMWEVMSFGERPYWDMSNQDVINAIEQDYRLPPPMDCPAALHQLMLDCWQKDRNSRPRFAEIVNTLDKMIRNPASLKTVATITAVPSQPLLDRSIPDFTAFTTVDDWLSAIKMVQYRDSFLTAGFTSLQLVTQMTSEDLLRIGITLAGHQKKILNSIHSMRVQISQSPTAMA
The conditions noted are these: at 1 µM.

Usually residual activity stands for the signal under treatment as a percentage of the control signal.

Chain of Ephrin type-A receptor 7 (Homo sapiens) (Q15375 28-998 limits assumed): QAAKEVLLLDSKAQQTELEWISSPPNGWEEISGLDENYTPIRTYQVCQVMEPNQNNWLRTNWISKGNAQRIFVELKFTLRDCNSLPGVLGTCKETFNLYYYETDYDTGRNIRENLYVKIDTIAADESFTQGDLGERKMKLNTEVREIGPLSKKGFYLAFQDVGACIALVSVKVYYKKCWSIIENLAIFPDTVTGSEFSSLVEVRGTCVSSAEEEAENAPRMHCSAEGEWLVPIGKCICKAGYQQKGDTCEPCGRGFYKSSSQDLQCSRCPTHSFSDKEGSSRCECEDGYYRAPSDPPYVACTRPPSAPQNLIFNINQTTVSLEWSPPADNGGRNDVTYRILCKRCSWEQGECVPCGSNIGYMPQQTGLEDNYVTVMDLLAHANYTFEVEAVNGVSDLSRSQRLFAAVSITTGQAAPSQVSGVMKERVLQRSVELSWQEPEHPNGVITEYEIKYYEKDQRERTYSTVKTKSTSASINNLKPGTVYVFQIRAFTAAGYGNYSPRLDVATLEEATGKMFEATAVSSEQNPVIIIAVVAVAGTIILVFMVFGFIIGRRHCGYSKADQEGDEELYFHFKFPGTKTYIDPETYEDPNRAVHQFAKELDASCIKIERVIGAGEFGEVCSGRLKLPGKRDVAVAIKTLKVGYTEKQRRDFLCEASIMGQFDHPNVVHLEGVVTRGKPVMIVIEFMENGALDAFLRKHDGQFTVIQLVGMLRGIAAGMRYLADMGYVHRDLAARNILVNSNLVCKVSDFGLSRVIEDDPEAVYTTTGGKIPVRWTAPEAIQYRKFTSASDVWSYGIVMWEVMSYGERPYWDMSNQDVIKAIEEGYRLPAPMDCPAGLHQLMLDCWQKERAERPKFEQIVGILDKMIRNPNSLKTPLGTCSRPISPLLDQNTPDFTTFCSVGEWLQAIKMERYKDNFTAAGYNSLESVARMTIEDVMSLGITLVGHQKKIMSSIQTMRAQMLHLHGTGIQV
Chain of Ephrin type-A receptor 4 (Homo sapiens) (P54764 whole entry): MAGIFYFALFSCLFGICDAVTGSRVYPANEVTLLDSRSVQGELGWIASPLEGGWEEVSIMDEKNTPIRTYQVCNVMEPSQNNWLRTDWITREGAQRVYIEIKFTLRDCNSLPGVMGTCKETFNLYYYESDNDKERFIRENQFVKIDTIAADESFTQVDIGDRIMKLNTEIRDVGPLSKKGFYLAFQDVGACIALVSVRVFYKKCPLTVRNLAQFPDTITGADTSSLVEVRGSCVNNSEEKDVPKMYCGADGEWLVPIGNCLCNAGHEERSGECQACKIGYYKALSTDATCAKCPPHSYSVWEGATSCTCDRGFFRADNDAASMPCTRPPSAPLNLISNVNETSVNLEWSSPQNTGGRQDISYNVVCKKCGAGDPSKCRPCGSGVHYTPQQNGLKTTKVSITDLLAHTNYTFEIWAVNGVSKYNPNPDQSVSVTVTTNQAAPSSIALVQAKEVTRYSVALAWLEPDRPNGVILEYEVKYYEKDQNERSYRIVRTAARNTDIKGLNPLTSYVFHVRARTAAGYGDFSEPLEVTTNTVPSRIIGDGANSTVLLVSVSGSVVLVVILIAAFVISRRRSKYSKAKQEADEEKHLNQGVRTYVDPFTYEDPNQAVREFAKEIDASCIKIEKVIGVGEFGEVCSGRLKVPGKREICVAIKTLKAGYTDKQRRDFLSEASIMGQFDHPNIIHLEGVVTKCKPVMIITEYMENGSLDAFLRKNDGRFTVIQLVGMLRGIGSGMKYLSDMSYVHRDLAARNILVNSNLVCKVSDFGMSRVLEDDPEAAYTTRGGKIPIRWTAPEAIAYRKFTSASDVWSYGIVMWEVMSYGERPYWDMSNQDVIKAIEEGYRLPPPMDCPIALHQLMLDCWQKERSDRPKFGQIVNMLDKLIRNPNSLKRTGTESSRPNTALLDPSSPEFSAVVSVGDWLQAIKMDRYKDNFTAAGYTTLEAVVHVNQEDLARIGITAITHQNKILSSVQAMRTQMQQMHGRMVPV
Chain of Ephrin type-A receptor 5 (Homo sapiens) (P54756 whole entry): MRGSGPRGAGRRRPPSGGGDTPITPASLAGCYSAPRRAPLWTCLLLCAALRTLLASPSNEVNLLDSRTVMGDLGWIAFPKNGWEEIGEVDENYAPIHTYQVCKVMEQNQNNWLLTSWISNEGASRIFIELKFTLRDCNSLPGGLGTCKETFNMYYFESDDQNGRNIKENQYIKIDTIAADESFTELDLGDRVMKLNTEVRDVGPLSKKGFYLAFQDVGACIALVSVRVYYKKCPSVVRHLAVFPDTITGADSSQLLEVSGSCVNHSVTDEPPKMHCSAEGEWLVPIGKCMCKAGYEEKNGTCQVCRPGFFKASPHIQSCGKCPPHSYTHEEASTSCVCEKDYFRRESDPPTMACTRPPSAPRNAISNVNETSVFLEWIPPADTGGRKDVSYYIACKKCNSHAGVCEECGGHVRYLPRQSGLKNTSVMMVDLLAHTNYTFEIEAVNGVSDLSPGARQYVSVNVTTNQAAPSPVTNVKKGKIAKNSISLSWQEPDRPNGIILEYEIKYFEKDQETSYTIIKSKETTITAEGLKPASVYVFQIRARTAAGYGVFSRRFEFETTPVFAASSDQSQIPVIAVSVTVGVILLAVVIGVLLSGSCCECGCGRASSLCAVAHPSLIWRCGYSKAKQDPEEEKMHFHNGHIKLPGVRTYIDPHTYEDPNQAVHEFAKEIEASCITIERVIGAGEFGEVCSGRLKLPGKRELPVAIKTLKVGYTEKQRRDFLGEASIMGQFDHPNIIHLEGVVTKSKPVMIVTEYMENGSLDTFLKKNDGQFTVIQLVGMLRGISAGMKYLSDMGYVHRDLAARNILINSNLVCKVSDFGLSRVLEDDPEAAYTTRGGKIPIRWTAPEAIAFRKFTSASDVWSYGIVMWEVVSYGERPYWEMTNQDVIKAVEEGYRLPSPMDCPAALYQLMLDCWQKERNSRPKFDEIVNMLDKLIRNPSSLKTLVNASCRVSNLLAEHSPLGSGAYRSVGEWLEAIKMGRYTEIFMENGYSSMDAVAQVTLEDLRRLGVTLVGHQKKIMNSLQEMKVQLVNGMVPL

`COc1cc2ncnc(Nc3ccc(O)c(Br)c3)c2cc1OC`: the residual activity in assay [1] worked out at 20%; in assay [2], 89%; in assay [3] it was 41%; in assay [4] it was 74%; in [5] it was 21%; in assay [6] it was 34%. Further, the residual activity came out at 7% in assay [7], 70% in assay [8], 28% in assay [9] and 62% in assay [10].
